Reference: publication PMC4336329 (PLoS ONE, 2015)
The whole screen tested about 310,000 compounds, of which about 2,200 (0.71%) showed an effect of 50% or more. The effect is printed as a negative number. The entries come from a sample that favours strong results as a whole.

What follows are compounds tested against human ether-à-go-go-related gene (hERG) potassium channel (human, UniProt Q12809) (assay: primary screen, population patch clamp on CHO cells stably expressing hERG; higher = less effect of the substance).
Sequence of human ether-à-go-go-related gene (hERG) potassium channel (Q12809 whole entry, looked up): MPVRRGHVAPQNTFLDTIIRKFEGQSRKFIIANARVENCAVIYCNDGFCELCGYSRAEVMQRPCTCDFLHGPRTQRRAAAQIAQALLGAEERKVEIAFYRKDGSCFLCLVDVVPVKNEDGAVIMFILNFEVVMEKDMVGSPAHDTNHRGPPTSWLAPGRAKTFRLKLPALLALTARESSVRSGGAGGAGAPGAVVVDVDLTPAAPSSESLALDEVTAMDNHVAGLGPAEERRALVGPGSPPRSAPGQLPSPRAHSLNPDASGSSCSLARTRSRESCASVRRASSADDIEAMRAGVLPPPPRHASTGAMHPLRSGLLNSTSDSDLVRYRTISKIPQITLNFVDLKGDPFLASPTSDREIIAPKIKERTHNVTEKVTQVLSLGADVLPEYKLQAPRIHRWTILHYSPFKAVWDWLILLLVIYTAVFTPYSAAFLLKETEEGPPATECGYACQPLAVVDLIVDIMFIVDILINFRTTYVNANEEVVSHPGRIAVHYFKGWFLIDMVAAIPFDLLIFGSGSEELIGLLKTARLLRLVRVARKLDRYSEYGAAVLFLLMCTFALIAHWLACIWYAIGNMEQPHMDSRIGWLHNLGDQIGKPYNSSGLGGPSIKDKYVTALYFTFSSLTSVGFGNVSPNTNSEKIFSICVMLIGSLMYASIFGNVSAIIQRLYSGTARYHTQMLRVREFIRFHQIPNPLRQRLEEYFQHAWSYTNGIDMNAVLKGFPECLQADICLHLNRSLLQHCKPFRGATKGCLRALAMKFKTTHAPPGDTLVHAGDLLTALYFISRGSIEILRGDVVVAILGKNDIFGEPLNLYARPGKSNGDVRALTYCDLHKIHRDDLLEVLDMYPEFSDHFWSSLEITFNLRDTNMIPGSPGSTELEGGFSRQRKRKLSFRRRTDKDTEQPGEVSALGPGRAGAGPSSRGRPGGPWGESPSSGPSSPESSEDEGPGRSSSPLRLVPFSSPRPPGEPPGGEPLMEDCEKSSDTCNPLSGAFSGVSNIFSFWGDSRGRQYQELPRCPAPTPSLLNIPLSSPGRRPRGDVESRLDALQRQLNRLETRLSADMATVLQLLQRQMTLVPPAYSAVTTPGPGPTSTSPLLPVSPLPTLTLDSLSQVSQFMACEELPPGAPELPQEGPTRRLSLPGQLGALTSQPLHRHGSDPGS

Structure (SMILES)	hERG current change (%, negative = inhibition) at 1uM [%]
c1ccc(-c2c(-c3ccccc3)n(Cc3ccco3)c3ncnc(NCCCn4ccnc4)c23)cc1	-9.73
N#Cc1ccc(-c2ccc(OCC(O)CN3CCOCC3)cc2)cc1 (centres unmarked)	7.69
CC(C)CCN(C(=O)Nc1ccc(Cl)cc1)C1CCN(C(C)C)CC1	-57.6
Cc1cc(C=C2C(=O)NC(=O)NC2=O)c(C)n1-c1ccc2c(c1)OCO2	13.5
CCN(CC)S(=O)(=O)c1ccc(C)c(NC(=O)CNCCN(C(C)C)C(C)C)c1.O=C(O)C(=O)O	-66.5
CCOc1ccc(Nc2nc(N)nc(CN(C)C3CCCCC3)n2)cc1	-58.2
Cc1cc(OCCN2CCOCC2)ccc1[N+](=O)[O-].O=C(O)C(=O)O	10.6
COc1ccc(NC(=O)NCCCN2CCc3ccccc3C2)cc1	-69.5
CN(CC1CCCN(CCc2cccc(C(F)(F)F)c2)C1)C(=O)c1ccc2nc[nH]c2c1 (centres unmarked)	5.78
Cc1cc(=O)n2c(n1)OC(CO)C2 (centres unmarked)	12.1
COCCCNC(=O)CN(c1cc(Cl)cc(Cl)c1)S(C)(=O)=O	8.12
CN1CCN(C(=O)/C(=C\c2ccc3c(c2)OCO3)NC(=O)c2cccs2)CC1	-75.6
CC1CCN(S(=O)(=O)c2ccc3c(c2)n(C)c(=O)n3C)CC1	0.216
COC(=O)C1=C(c2ccc(-c3ccccc3)c(F)c2)C[C@@H]2CC[C@H]1N2C(=O)NCCc1ccccc1	15.4
COc1ccc(C(=O)C2CN(C)CC2c2ccc(Cl)cc2)cc1 (centres unmarked)	-18.3
Cc1ccc(S(=O)(=O)NC(=O)NCc2ccc(Cl)cc2)cc1	10.1
Cc1ccc2oc(C(=O)NCC3CCOCC3)c(C)c2c1	10.3
O=C(Nc1ccnn1C1CCN(CCCC2CCCC2)CC1)c1ccccc1Cl	-99
CCn1c(SCC(=O)NCCc2ccccc2)nnc1C(C)C	12
Cc1ccc(Cl)cc1NC(=O)N[C@@H](C)C(=O)O	9.9
CCCc1cc(C(=O)O)c2ccccc2n1	-0.521

Structure (SMILES)	hERG current change (%, negative = inhibition) at 1uM [%]
COc1ccccc1CN1C2CCCC1CC(NC(=O)/C=C/c1ccccc1)C2 (centres unmarked)	-43.8
CC(=O)O.NCC(c1ccco1)c1c[nH]c2ccccc12 (centres unmarked)	12.2
CN(C/C=C/c1ccccc1)Cc1cccc2ccccc12.Cl	5.76
Cn1c(CCN2CCN(c3ccccn3)CC2)nc2cc(NC(=O)COc3ccc([N+](=O)[O-])cc3)ccc21	9.63
CCCN(CCC)CCCNC(=O)c1cn(-c2ccc(OC)cc2)c(=O)c2ccccc12	1.46
Cc1cc(Cl)cc(Cl)c1CNc1c([N+](=O)[O-])c(=O)oc2ccccc12	7.59
Cc1c(C(=O)N2CCN(C(=O)c3ccccc3)CC2)oc2ccc(F)cc12	-5.86
O=C1CCN(Cc2ccccc2)CCN1[C@H](COc1ccccc1)Cc1ccccc1	-7.61
CCCC(=O)Nc1ccccc1NC(=O)CN(C)S(=O)(=O)c1ccccc1	9.94
CCCCN(C)CCCNC(=O)c1cc(-c2cccs2)nc2ccccc12	-80.8
COC(=O)c1oc2ccc(OC)cc2c1N	14.9
OCCC1CN(Cc2ccc(F)cc2)CCN1CCCc1ccccc1 (centres unmarked)	-55
O=C1CCN(CCc2ccccc2)CCN1[C@H](CO)c1ccccc1	-7.26
C/C(=N\NC(=O)CN1CCN(Cc2ccccc2)CC1)c1cccs1	-2.13
COc1cccc(NC(=O)Nc2nnc(-c3ccccc3SCc3ccccc3)s2)c1	2.04
COc1ccc(CN(C)S(=O)(=O)c2nnc(NC(=O)c3cccc(F)c3)s2)cc1OC	6.86
NC(=O)c1ccccc1NC(=O)CN1CCCCCC1	13.4
Cc1sc2ncnc(NCC(C)(C)N3CCOCC3)c2c1C	-63.6
Cc1ccccc1CC1(CO)CCCN(C(=O)c2ccccc2N(C)C)C1 (centres unmarked)	10.9
CCN(Cc1ccccc1)C(=O)C1CCN(C/C(C)=C/c2ccccc2)CC1.O=C(O)C(=O)O	-31
CCN(CCCNC(=O)CCn1c(=S)[nH]c2cc3c(cc2c1=O)OCO3)c1cccc(C)c1	11.5

Structure (SMILES)	hERG current change (%, negative = inhibition) at 1uM [%]
CC(=O)Nc1ccc2[nH]c3ccccc3c2c1	3.08
O=C(CN1CCN(c2ccc([N+](=O)[O-])cc2)CC1)Nc1nccs1	-29.3
COc1ccc(C[C@H]2CN3C(=NC[C@H]3Cc3ccccc3)N2CCNC(=O)CCC2CCCCC2)cc1	-49.2
CCOC(=O)c1ccc(NC(=O)[C@@H](NC(N)=O)C(C)C)cc1	-0.13
COCCNC(=O)c1cccc(OC2CCN(Cc3ccc(OC(F)F)cc3)CC2)c1	-75.4
CCCCC(=O)Nc1cccc(NC(=O)c2cccnc2Cl)c1	6.85
CN(Cc1cccc(-n2cccn2)c1)Cc1cn(C)nc1-c1ccccc1F	16.7
COC(=O)c1ccc(CSc2nnc(Nc3cccc(OC)c3)s2)o1	10.7
O=C(NCCN1CCN(C(=O)c2ccc(F)cc2)CC1)C(=O)NCc1ccccc1	-75.1
CCc1ccccc1OCCCCN1CCCC1.O=C(O)C(=O)O	-2.73
CC1(C)Oc2ccc3ccc(=O)oc3c2C(N2CCCCC2)C1O (centres unmarked)	0.376
CCCCc1n(CC(=O)c2ccc(Cl)cc2)c2ccccc2[n+]1C.[Br-]	10.7
Cc1ccc(S(=O)(=O)N2CCN(C(=O)c3cccs3)CC2)cc1C	2.03
CCOC(=O)CC1(NC(=O)c2cc(COc3cccc(OC)c3)on2)CCCCC1	10.3
O=C(CN1CCC(C(=O)c2ccc(F)cc2)CC1)NCc1ccccc1F	2.84
Cc1[nH][nH]c(=O)c1C=NCc1cccnc1	14.3
COc1cc(NC(=S)N2CCN(C)CC2)cc(OC)c1	14.3
O=C(CN(Cc1ccccc1)S(=O)(=O)c1ccc(Cl)cc1)NCC1CCCO1 (centres unmarked)	3.41
COc1ccc2c(c1)CC1(CN2C)C(=O)NC(=O)N(CCc2ccccc2)C1=O (centres unmarked)	-6.39
Cc1c(C(C)(C)C)s/c(=N/S(=O)(=O)c2ccccc2)n1C	12.6
CCN1CCCC1Cn1cnc2c([nH]c3cccc(Cl)c32)c1=O (centres unmarked)	-38.7

Structure (SMILES)	hERG current change (%, negative = inhibition) at 1uM [%]
COc1ccc(C(=O)N2CCN(C3CCC(c4ccccc4)CC3)CC2)cc1OC (centres unmarked)	-60.4
CCCN1C2CCCC1CC(NC(=O)c1ccc(F)cc1)C2 (centres unmarked)	-29.7
COc1ccc(S(=O)(=O)Nc2ccc(NC(C)=O)cc2)cc1Cl	10.3
CCCC(=O)Nc1nnc(CCc2ccccc2)s1.Cl	12.1
O=C1C2CCCCN2C(=O)N1CCCN1CCN(c2ccc(F)cc2)CC1 (centres unmarked)	-3.12
CCn1c(=NC(=O)CSCC(=O)Nc2nccs2)sc2ccccc21	2.45
Cc1cccn2c(=O)c3cc(C(=O)NCCc4ccccc4)c(=N)n(CC4CCCO4)c3nc12 (centres unmarked)	-91
O=C(COc1ccc2c3c(c(=O)oc2c1)CCCC3)N1C[C@H]2C[C@@H](C1)c1cccc(=O)n1C2	-6
COc1ccc(C(=O)C2CCCN(Cc3ccccn3)C2)c(OC)c1 (centres unmarked)	-3.83
CCOC(=O)C1CCN(C(=O)CCc2c(C)nc3cc(-c4ccc(OC)cc4OC)nn3c2C)CC1	-10.6
CC(=O)c1ccccc1NS(C)(=O)=O	9.61
Cn1cc(-c2nnnn2-c2ccc(Cl)cc2)c(=O)c2ccccc21	-66.3
COCCCN1C(=O)C(=O)/C(=C(/O)c2ccc(S(=O)(=O)N3CCOCC3)cc2)C1c1ccc(F)cc1 (centres unmarked)	6.04
CC1CCC(N2CCN(c3ccc([N+](=O)[O-])cc3)CC2)CC1 (centres unmarked)	-67.8
CCn1c(NC(=O)C(C)C)c2ccccc2nc1=O	2.18
Cc1ccc(C(=O)Nc2cccc(C(=O)N3CCOCC3)c2)cc1	3.75
O=C(C1CC(=O)N(c2ccc(F)cc2)C1)N1CCN(c2ccc(F)cc2)CC1 (centres unmarked)	-71.1
COc1cc(S(=O)(=O)n2cnc(C)c2)ccc1Cl	6.58
O=C(O)c1ccc(S(=O)(=O)N2CCC3(CC2)CC(=O)c2ccccc2O3)cc1	10.5
COc1ccc(C(=O)N2CCN(C3CCN(Cc4ccccc4)CC3)CC2)cc1OC	-14.5
